{
  "source": "PubChem BioAssay (Tox21)",
  "note": "Records with an inconclusive call do not appear. Where a call stands in place of a potency, no number is given. The source made the active and inactive calls. Calls come from the whole dose curve.",
  "data": [
    {"test": "p53 small molecule agonists, cell-based qHTS assay: qHTS cell viability counter screen (AID 1963581); note: nearly all actives have a fitted effect of over 45% in size", "conditions": "p53RE-bla HCT-116 viability, ATP luminescence, 16 h; series mostly up to 66 µM", "description": "National Center for Advancing Translational Sciences [NCATS]\nDivision of Preclinical Innovation [DPI]\nU.S. Environmental Protection Agency [EPA]\nNational Institutes of Environmental Health Sciences [NIEHS]\nNational Toxicology Program [NTP]\nU.S. Food and Drug Administration [FDA]\np53, a tumor suppressor protein, is activated following cellular insult, including DNA damage and other cellular stresses. The activation of p53 regulates cell fate by inducing DNA repair, cell cycle arrest, apoptosis, or cellular senescence. The activation of p53, therefore, is a good indicator of DNA damage and other cellular stresses. The CellSensor p53RE-bla HCT-116 cell line (Invitrogen) contains a stably integrated beta-lactamase reporter gene under control of the p53 response elements. The activation of the reporter gene under culture conditions can be detected by fluorescence intensity. This cell line was used to screen the Tox21 compound library in a 1536-well plate format and to identify agonists that activate the p53 signaling pathway. The cytotoxicity of the Tox21 compound library against the p53 RE-bla HCT-116 cell line was tested in parallel by measuring the intra cellular ATP content in the same wells.\nTox21 Assay Protocol Summary:\nThe p53RE-bla cells were dispensed at 4,000 cells/5 ul/well in 1536-well black wall/clear bottom plates using a Multidrop dispenser. After the assay plates were incubated at a 37 C/5% CO2 incubator for 5 hours, 23 nL of compounds dissolved in DMSO, positive controls or DMSO only was transferred to the assay plate by a pin tool. The plates were incubated at 37 C for 16 hours. After 1 uL of LiveBLAzerTM B/G FRET substrate was added using a Flying Reagent Dispenser, the plates were incubated at room temperature for 2 hours, and fluorescence intensity was measured by an Envision plate reader. For cell viability readout that measures cytotoxicity, 4 ul/well of CellTiter-Glo reagent was added into the assay plates using a Flying Reagent Dispenser. After 30 min incubation at room temperature, the luminescence intensity in the plates was measured using a ViewLux plate reader.", "values": [
      {"smiles": "COc1cc(CC(C)N)cc(OC)c1OC", "note": "(stereo not given)", "Potency": "inactive"},
      {"smiles": "CCCCS(=O)(=O)Cl", "Potency": "inactive"},
      {"smiles": "COP(=O)(OC)O/C(C)=C/C(=O)N(C)C", "Potency": "inactive"},
      {"smiles": "O=CNC(N1CCN(C(NC=O)C(Cl)(Cl)Cl)CC1)C(Cl)(Cl)Cl", "note": "(stereo not given)", "Potency": "inactive"},
      {"smiles": "c1ccc2cc3c(cc2c1)-c1cccc2cccc-3c12", "Potency": "inactive"},
      {"smiles": "CC(C)(N)Cc1ccc(Cl)cc1", "Potency": "inactive"},
      {"smiles": "CCCC[N+](=O)[O-]", "Potency": "inactive"},
      {"smiles": "CC1(C)C(/C=C(\\Cl)C(F)(F)F)C1C(=O)OC(C#N)c1cccc(Oc2ccccc2)c1", "note": "(stereo not given)", "Potency": "inactive"},
      {"smiles": "CC(C)CBr", "Potency": "inactive"},
      {"smiles": "O=S(=O)(C(Cl)(Cl)Cl)C(Cl)(Cl)Cl", "Potency": "inactive"},
      {"smiles": "C[C@]12CC[C@H]3[C@@H](CCC4=CC(=O)CC[C@@]43C)[C@@H]1CC[C@@H]2C(=O)O", "Potency": "inactive"},
      {"smiles": "COc1cc(C[C@@H](C)N)c(OC)cc1Br", "Potency": "inactive"},
      {"smiles": "CCC(Cl)CCl", "note": "(stereo not given)", "Potency": "inactive"},
      {"smiles": "O=C(O)C(Br)CBr", "note": "(stereo not given)", "Potency": "inactive"},
      {"smiles": "OC(c1ccccc1)(c1ccccc1)C1CCNCC1", "Potency": "inactive"},
      {"smiles": "CCC/C(=N\\OCC)C1=C(O)CC(CC(C)SCC)CC1=O", "note": "(stereo not given)", "Potency": "inactive"},
      {"smiles": "CCCC(Cn1cncn1)c1ccc(Cl)cc1Cl", "note": "(stereo not given)", "Potency": "inactive"},
      {"smiles": "COc1cc(C=O)cc2c1[C@H](COC(N)=O)[C@]1(OC(C)=O)ON2C[C@H]2[C@@H]1N2C(C)=O", "Potency": "inactive"},
      {"smiles": "CCOP(=S)(OCC)SCSCC", "Potency": "inactive"},
      {"smiles": "CCOC(=O)COc1cc(-c2nn(C)c(OC(F)F)c2Cl)c(F)cc1Cl", "Potency": "inactive"},
      {"smiles": "ClC1=C(Cl)[C@]2(Cl)[C@H]3[C@H]([C@H]4C=C[C@H]3C4)[C@@]1(Cl)C2(Cl)Cl", "Potency": "inactive"},
      {"smiles": "COC(=O)C1=CCCN(C)C1", "Potency": "inactive"},
      {"smiles": "NNC(=O)c1cccnc1", "Potency": "inactive"},
      {"smiles": "O=c1[nH]oc2c1CCNC2", "Potency": "inactive"},
      {"smiles": "CCC(C)(c1ccc(O)cc1)c1ccc(O)cc1", "Potency": "inactive"},
      {"smiles": "CC(C)(C)c1ccc(CCOc2ncnc3ccccc23)cc1", "Potency": "inactive"},
      {"smiles": "CCCOC(=O)Cc1ccc(OCC(=O)N(CC)CC)c(OC)c1", "Potency": "inactive"},
      {"smiles": "O=C1CN=C(c2ccccc2)c2cc([N+](=O)[O-])ccc2N1", "Potency": "inactive"},
      {"smiles": "COc1ccc(OC)c(CC(C)N)c1", "note": "(stereo not given)", "Potency": "inactive"},
      {"smiles": "Oc1ccc(Cl)c(Cl)c1Cl", "Potency": "inactive"},
      {"smiles": "CCOP(=S)(OCC)Oc1ncn(-c2ccccc2)n1", "Potency": "inactive"},
      {"smiles": "Cc1cc(Cl)ccc1O[C@H](C)C(=O)O", "Potency": "inactive"},
      {"smiles": "CN1CC[C@]23c4c5ccc(O)c4O[C@H]2[C@@H](O)C=C[C@H]3[C@H]1C5", "Potency": "inactive"},
      {"smiles": "COc1ccc(C(=O)c2c(C)n(CCN3CCOCC3)c3ccccc23)cc1", "Potency": "inactive"},
      {"smiles": "COC(=O)c1ccccc1S(=O)(=O)NC(=O)Nc1nc(C)nc(OC)n1", "Potency": "inactive"},
      {"smiles": "COc1ccc(/C(=C/C(=O)N2CCOCC2)c2ccc(Cl)cc2)cc1OC", "Potency": "inactive"},
      {"smiles": "Nc1cc(Cl)ccc1Cl", "Potency": "inactive"},
      {"smiles": "O=C(O)/C=C/C(=O)O", "Potency": "inactive"},
      {"smiles": "O=C(O)/C=C\\C(=O)O", "Potency": "inactive"},
      {"smiles": "CC(C)(C)NCC(O)c1cc(Cl)c(N)c(Cl)c1", "note": "(stereo not given)", "Potency": "inactive"}
    ]}
  ]
}
